The structures appear in SMILES notation. Calls of active or inactive are those of the source. Cut-off read from the data, not from the text of the source: active = inhibition above about 30%; inactive = the rest.

By inhibition is commonly meant the drop in the measured response relative to a control, in per cent.

In the experiment the test system is transactivating tegument protein VP16 (Human herpesvirus 1), Gal4-VP16 luciferase reporter. Kind of experiment: VP16 transactivation inhibitors, counter-screen for SRC3 inhibitor project, cell-based, luminescence, high throughput (AID 588794). As to conditions: mammalian cells, VP16-driven luciferase reporter luminescence; at 3.6 µM; hits give high values. On the technique in general: The purpose of a counterscreen is to sort out artefacts and off-target activity.
Turning to `COc1ccc(N2CCN(c3nc(NCCc4ccc(OC)c(OC)c4)nc(OC)n3)CC2)cc1`, the inhibition was 1.14% (inactive).
Regarding `CC(=O)c1c(C)[nH]c(C(=O)OCC(=O)Nc2ccc(C)cc2[N+](=O)[O-])c1C`, the inhibition was 52.8% (active).
To `[O-]C(=C(C(=S)Nc1cccc2ccccc12)[n+]1ccccc1)c1ccc2c(c1)OCCO2` belongs -0.81% (inactive); to `Cc1ccc(O)c(C(=O)c2cnc3c(c2)COc2ccccc2-3)c1`, 5.53% (inactive); to `CC(=O)c1c(C(C)=O)c(C)n(-c2ccc3ncccc3c2)c1C`, 6.55% (inactive).
Consider `CC12CN3CC(C)(CN(C1)C3c1ccccc1F)C2` (centres undefined), for which the inhibition was 4.18% (inactive).
Consider `Cc1ccc(C(=O)N(Cc2cccs2)C2CCS(=O)(=O)C2)cc1` (centres undefined), for which the inhibition is 0.26% (inactive).
The result for `Cc1noc(C)c1COC(=O)c1cc(F)c(F)cc1Cl` reads 1.74% (inactive); that for `CC(C)C(=O)N1CCN(c2ccc(NC(=O)COc3ccccc3[N+](=O)[O-])cc2)CC1`, 28.6% (inactive); that for `Cc1cc(C=C2C(=O)c3ccccc3C2=O)c(C)n1-c1ccccc1`, 43.2% (active).
To `C/C(=N\NC(N)=S)C1C2C3CC4C5CC(C42)C1C53` (centres undefined) belongs 30% (active); to `O=C(O)c1cc(NS(=O)(=O)c2ccc(N3CCOCC3)c([N+](=O)[O-])c2)cc(C(=O)O)c1`, -5.01% (inactive); to `Cc1cccc(NC(=O)c2cc(-c3ccccn3)nc3ccccc23)c1C`, 8.29% (inactive).
Turning to `CCOc1c(Br)cc(CNC2CCCCCCC2)cc1OC`, the inhibition was -0.26% (inactive).
The result for `CCSc1ccccc1C(=O)NCc1ccc2c(c1)OCO2` reads -10.1% (inactive); that for `CCOc1ccc(-c2cc(C)n3nc(C(N)=O)cc3n2)cc1`, 23.3% (inactive); that for `Cc1cccc(C)c1OCC(=O)N(Cc1cccs1)C1CCS(=O)(=O)C1` (centres undefined), 1.1% (inactive).
Take `NC(=S)N/N=C1\CCOc2ccc(Cl)cc21`: the inhibition is 9.88% (inactive).
For `CCOC(=O)c1ccc2nc(Nc3nc4ccc(F)cc4s3)sc2c1`, the inhibition is 3.4% (inactive).
To `CCCCNC1C(CC)C(CCC)C(C#N)(C#N)C1(C#N)C#N` (centres undefined) belongs 20% (inactive).
The result for `COc1ccc(C)cc1NC(=O)c1nnn(Cc2cccc(F)c2)c1N` reads 26.1% (inactive).
The result for `CCCCN(CCCC)C(=O)CSc1nnc(-c2cc(OC)c(OC)c(OC)c2)o1` reads 4.79% (inactive); that for `COc1ccc(CCNC(=O)COc2ccc(N(C)S(=O)(=O)c3ccc(Cl)cc3)cc2)cc1`, 20.2% (inactive).
For `CCCCc1nc2ccccc2c(N)c1CCC` (tested in a mixture with another compound), the inhibition was 9.99% (inactive).
The result for `CC(=O)Nc1cccc(C(=O)/C=C/c2ccc(Br)cc2)c1` reads 11% (inactive).
With `O=C(CCSc1ccc(Cl)cc1)N1CCN(c2ccc(O)cc2)CC1`, the inhibition is 28% (inactive).
The result for `O=C(NCc1ccc(Cl)cc1)c1cccc(NC(=O)c2ccccc2)c1` reads 26.9% (inactive).
The result for `O=C(NCCCn1ccnc1)C(=O)NCc1ccc(Cl)cc1` reads -1.8% (inactive); that for `Cc1ccc(C)c(N2CCN(C(=O)C34CC5CC(C3)CC(n3nnc(C)n3)(C5)C4)CC2)c1`, 29.6% (active); that for `CCCNc1nc(OC(C(F)(F)F)C(F)(F)F)nc(OC(C(F)(F)F)C(F)(F)F)n1`, -8.01% (inactive).
The result for `COc1cc(C2C(C#N)=C(SC)NC3=C2C(=O)CCC3)ccc1O` (centres undefined) reads 14.7% (inactive).
On to `N#C/C(C(N)=O)=C1/CCc2ccccc2N1`, for which the inhibition was -2.45% (inactive).
Turning to `CC(=O)N1CCc2cc(S(=O)(=O)NCCC(=O)NCCc3ccc(Cl)cc3)ccc21`, the inhibition is 1.52% (inactive).
To `Cc1nc(Nc2nc(CSc3nc4ccccc4[nH]3)cc(=O)[nH]2)nc2ccccc12` belongs 3.35% (inactive); to `CCn1cc(C(=O)NCc2ccco2)c(=O)c2cc(S(=O)(=O)N3CCCCCC3)ccc21`, 23.5% (inactive); to `CCCCNC(=O)c1onc(CSc2cc(C)cc(C)c2)c1C(=O)NCCCC`, 4.86% (inactive).
To `COc1ccc(Oc2ccc(/C=C/C(=O)c3ccc(O)cc3)cc2[N+](=O)[O-])cc1` belongs -5.56% (inactive); to `COc1ccc(C(=O)Nc2c(-c3cccs3)c(=O)c3ccccc3n2C)cc1`, 7.07% (inactive); to `COC(=O)N/N=C/c1cn(Cc2ccc(Cl)cc2Cl)c2ccccc12`, 0.26% (inactive).

Source of the values: PubChem BioAssay.
